Data as given in PMC7862700, “An all-to-all approach to the identification of sequence-specific readers for epigenetic DNA modifications on cytosine”.

Columns and labels:
Experiment in all cases: DAPPL (digital affinity profiling via proximity ligation, sequencing); 10 mM Tris-HCl pH 7.5, 50 mM NaCl, 1 mM DTT, 4% glycerol, room temperature, 30 min; GST-TFs on glutathione beads, 16-mer random dsDNA library, 0.1% formaldehyde crosslink after washing; high values mean tight binding
FLI1 = target: T1, FLI1 (Homo sapiens, UniProt Q01543 1-452); details: protein: recombinant; tags: N-terminal GST; dsDNA, one strand shown
T1 sequence: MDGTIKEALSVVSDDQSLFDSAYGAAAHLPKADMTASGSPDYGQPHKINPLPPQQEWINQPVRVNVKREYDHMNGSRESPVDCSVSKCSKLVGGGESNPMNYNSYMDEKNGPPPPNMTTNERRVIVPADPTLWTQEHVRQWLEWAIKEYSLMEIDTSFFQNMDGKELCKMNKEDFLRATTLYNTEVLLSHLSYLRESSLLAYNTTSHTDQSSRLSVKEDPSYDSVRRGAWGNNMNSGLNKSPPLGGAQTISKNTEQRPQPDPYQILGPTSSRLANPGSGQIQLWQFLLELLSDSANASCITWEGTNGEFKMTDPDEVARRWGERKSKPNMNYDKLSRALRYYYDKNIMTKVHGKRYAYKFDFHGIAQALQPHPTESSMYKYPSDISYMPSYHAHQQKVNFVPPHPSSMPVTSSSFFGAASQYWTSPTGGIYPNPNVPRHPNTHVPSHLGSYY
Summary of the method: (§1)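 Human transcription factors were made in yeast as GST fusions, captured on glutathione beads and barcoded with DNA. With a tag-only sample included, the pool was incubated with 200 nmole of a random double-stranded 16-mer DNA library in Tris/NaCl/DTT/glycerol buffer at room temperature for 30 min, then crosslinked with 0.1% formaldehyde after washing, ligated by proximity, amplified and sequenced. For binding signal, each hexamer's read frequency for a factor is divided by its frequency for the tag-only sample.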

ELK1 = target: T2, ELK1 (Homo sapiens, UniProt P19419 1-428); details: protein: recombinant; tags: N-terminal GST; dsDNA, one strand shown
T2 sequence: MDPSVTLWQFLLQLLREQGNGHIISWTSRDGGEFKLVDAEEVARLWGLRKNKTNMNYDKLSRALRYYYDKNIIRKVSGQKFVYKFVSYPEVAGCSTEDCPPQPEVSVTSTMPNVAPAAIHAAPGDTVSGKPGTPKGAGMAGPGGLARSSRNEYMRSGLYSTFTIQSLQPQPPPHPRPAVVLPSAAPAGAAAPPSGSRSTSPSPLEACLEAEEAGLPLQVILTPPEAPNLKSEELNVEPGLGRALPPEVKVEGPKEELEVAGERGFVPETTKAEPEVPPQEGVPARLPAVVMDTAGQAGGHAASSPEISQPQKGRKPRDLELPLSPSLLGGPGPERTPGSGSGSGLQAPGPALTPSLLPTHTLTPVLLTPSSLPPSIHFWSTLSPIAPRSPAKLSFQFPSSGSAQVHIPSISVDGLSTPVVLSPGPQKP
Summary of the method: as §1

GABPA = target: T3, GABPA (Homo sapiens, UniProt Q06546 1-454); details: protein: recombinant; tags: N-terminal GST; dsDNA, one strand shown
T3 sequence: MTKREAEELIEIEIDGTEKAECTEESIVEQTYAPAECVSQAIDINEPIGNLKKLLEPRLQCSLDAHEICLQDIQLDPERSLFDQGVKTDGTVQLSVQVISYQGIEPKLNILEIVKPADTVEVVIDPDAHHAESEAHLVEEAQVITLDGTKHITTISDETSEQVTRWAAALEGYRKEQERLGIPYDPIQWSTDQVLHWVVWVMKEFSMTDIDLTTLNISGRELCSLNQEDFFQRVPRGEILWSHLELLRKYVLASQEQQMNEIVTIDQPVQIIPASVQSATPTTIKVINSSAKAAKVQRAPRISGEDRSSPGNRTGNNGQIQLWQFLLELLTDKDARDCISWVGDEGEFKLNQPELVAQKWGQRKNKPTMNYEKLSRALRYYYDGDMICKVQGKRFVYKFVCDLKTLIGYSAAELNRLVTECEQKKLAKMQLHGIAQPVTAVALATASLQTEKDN
Summary of the method: as §1

ERG = target: T4, ERG (Homo sapiens, UniProt P11308 1-479); details: protein: recombinant; tags: N-terminal GST; dsDNA, one strand shown
T4 sequence: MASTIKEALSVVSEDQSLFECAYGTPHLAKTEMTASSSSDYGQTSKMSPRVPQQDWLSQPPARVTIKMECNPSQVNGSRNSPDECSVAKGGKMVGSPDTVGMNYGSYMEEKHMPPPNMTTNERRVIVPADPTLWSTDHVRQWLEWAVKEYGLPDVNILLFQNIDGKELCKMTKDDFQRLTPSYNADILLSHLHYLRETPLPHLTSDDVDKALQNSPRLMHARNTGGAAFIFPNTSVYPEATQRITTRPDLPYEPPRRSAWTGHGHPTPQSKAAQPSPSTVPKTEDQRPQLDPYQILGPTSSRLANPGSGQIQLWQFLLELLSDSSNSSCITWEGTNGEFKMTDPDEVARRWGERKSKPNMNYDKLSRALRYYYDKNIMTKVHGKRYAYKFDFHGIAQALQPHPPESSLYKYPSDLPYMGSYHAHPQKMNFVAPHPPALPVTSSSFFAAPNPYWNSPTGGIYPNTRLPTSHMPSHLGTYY
Summary of the method: as §1

ELF1 = ELF1 (Homo sapiens, UniProt P32519 1-619); details: protein: recombinant; tags: N-terminal GST; dsDNA, one strand shown
Sequence of ELF1 (P32519 whole entry): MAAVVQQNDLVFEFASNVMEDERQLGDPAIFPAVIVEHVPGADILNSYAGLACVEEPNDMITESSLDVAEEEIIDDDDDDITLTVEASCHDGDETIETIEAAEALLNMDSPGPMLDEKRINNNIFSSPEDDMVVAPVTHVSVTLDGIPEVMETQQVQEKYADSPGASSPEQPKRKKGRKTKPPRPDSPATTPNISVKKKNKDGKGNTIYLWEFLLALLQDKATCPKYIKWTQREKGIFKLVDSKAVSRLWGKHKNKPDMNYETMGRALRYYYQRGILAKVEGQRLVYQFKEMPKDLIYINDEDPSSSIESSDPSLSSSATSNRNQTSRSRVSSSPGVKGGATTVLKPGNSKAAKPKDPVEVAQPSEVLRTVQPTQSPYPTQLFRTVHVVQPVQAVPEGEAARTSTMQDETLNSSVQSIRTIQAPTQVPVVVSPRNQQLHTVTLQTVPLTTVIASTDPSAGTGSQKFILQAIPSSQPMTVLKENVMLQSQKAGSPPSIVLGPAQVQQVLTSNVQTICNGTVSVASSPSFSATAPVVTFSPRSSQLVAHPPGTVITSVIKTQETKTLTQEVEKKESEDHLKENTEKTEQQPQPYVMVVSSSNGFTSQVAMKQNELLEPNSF
Summary of the method: as §1

EHF = target: T5, EHF (Homo sapiens, UniProt Q9NZC4 1-300); details: protein: recombinant; tags: N-terminal GST; dsDNA, one strand shown
T5 sequence: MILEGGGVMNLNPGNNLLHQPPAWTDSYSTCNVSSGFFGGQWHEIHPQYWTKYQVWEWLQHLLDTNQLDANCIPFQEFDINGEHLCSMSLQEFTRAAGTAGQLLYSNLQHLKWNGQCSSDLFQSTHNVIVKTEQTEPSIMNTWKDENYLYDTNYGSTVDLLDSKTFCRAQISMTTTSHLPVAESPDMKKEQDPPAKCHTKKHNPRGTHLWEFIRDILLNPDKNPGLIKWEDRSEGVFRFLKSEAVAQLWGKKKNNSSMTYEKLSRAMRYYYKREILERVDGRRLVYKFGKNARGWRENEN
Summary of the method: as §1

SPI1 = SPI1 (Homo sapiens, UniProt P17947 1-270); details: protein: recombinant; tags: N-terminal GST; dsDNA, one strand shown
Summary of the method: as §1

SPIB = SPIB (Homo sapiens, UniProt Q01892 1-262); details: protein: recombinant; tags: N-terminal GST; dsDNA, one strand shown
Sequence of SPIB (Q01892 whole entry): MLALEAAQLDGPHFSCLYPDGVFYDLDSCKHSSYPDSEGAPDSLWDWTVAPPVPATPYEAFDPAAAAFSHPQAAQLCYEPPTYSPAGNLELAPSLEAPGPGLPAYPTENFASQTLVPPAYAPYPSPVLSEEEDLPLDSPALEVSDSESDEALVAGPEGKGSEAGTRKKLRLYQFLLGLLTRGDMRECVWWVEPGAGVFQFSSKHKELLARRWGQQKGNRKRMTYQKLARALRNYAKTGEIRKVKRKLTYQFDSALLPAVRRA
Summary of the method: as §1

ELK3 = target: T6, ELK3 (Homo sapiens, UniProt P41970 1-407); details: protein: recombinant; tags: N-terminal GST; dsDNA, one strand shown
T6 sequence: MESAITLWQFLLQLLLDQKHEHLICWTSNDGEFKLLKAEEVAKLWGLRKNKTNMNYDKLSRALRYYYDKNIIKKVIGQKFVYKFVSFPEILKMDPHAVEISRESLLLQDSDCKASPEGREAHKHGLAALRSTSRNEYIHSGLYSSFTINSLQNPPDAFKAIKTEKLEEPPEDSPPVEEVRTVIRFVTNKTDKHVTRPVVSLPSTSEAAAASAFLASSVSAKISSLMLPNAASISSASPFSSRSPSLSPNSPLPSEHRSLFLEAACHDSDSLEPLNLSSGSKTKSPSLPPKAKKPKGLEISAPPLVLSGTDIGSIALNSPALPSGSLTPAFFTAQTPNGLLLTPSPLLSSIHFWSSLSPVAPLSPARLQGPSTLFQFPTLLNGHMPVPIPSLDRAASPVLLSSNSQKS
Summary of the method: as §1

FEV = target: T7, FEV (Homo sapiens, UniProt Q99581 1-238); details: protein: recombinant; tags: N-terminal GST; dsDNA, one strand shown
T7 sequence: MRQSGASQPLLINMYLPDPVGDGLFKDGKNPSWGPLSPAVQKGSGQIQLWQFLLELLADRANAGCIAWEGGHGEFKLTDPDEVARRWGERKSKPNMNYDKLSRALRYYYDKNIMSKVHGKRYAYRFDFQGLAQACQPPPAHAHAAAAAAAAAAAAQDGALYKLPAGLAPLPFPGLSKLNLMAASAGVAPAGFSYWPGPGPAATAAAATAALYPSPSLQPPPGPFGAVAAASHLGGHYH
Summary of the method: as §1

ETV5 = ETV5 (Homo sapiens, UniProt P41161 1-510); details: protein: recombinant; tags: N-terminal GST; dsDNA, one strand shown
Sequence of ETV5 (P41161 whole entry): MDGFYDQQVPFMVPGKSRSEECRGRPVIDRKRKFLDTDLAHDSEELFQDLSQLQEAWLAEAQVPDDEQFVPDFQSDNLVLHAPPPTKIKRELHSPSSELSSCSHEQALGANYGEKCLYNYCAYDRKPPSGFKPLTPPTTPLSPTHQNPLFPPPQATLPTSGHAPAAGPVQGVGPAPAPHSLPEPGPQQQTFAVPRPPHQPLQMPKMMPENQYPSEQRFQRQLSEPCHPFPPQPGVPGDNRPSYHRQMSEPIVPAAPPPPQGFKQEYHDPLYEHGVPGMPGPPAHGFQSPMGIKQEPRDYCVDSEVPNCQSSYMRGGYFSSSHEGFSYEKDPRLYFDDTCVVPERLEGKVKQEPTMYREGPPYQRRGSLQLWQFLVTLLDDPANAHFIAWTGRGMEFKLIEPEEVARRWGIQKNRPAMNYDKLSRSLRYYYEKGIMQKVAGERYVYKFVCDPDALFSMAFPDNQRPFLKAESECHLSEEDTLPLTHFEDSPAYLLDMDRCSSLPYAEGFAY
Summary of the method: as §1

HSF1 = HSF1 (Homo sapiens, UniProt Q00613 1-529); details: protein: recombinant; tags: N-terminal GST; chain copies: 3; dsDNA, one strand shown
Sequence of HSF1 (Q00613 whole entry): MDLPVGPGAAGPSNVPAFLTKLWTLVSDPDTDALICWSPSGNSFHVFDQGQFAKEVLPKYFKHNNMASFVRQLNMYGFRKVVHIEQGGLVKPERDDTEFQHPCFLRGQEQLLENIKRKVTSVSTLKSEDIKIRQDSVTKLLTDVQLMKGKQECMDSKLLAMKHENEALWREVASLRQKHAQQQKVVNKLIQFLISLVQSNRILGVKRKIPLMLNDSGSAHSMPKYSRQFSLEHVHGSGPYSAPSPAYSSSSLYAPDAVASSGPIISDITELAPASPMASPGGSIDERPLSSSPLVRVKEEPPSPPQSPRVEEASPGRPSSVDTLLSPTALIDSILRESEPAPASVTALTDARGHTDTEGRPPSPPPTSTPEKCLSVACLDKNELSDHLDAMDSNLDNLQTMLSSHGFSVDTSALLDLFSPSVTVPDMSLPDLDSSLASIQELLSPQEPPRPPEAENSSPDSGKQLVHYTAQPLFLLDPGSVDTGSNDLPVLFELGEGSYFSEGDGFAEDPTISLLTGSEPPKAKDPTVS
Summary of the method: as §1

SPIC = target: T8, SPIC (Homo sapiens, UniProt Q8N5J4 1-248); details: protein: recombinant; tags: N-terminal GST; dsDNA, one strand shown
T8 sequence: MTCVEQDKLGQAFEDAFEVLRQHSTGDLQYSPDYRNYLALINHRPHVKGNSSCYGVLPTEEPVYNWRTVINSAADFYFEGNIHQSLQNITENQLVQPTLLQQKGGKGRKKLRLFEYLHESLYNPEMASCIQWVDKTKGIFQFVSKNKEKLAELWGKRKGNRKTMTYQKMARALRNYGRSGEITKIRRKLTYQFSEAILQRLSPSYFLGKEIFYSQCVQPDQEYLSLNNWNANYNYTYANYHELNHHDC
Summary of the method: as §1

ELF4 = ELF4 (Homo sapiens, UniProt Q99607 1-663); details: protein: recombinant; tags: N-terminal GST; dsDNA, one strand shown
Sequence of ELF4 (Q99607 whole entry): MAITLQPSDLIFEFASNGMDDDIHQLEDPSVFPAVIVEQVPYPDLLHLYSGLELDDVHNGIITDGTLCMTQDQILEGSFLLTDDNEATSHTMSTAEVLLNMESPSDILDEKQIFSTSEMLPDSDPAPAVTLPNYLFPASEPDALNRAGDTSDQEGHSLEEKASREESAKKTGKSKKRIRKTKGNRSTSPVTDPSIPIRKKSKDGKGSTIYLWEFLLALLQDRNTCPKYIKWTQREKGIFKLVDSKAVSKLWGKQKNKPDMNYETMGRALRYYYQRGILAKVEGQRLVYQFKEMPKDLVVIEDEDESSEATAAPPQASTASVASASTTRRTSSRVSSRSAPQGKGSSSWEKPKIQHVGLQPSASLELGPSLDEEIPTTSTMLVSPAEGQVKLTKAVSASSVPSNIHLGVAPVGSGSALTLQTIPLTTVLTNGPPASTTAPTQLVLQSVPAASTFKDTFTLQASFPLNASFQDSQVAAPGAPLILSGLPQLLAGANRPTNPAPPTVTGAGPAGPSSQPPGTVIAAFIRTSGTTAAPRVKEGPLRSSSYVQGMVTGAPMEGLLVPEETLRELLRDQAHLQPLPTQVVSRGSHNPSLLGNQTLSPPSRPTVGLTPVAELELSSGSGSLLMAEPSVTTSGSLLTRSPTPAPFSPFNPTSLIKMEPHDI
Summary of the method: as §1

ELK4 = target: T9, ELK4 (Homo sapiens, UniProt P28324-2 1-405); details: protein: recombinant; tags: N-terminal GST; dsDNA, one strand shown
T9 sequence: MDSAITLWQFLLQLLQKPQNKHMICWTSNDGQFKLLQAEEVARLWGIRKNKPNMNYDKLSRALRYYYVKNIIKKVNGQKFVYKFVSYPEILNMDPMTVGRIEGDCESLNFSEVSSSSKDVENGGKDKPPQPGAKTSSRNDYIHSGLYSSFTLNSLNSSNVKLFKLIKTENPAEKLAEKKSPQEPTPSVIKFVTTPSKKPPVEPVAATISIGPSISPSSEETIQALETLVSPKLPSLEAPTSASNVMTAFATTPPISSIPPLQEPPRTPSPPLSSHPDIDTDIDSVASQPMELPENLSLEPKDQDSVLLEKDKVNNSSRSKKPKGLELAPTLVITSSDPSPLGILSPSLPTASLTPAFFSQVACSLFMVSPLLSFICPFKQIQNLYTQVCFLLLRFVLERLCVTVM
Summary of the method: as §1

ETV2 = target: T10, ETV2 (Homo sapiens, UniProt O00321 1-342); details: protein: recombinant; tags: N-terminal GST; dsDNA, one strand shown
T10 sequence: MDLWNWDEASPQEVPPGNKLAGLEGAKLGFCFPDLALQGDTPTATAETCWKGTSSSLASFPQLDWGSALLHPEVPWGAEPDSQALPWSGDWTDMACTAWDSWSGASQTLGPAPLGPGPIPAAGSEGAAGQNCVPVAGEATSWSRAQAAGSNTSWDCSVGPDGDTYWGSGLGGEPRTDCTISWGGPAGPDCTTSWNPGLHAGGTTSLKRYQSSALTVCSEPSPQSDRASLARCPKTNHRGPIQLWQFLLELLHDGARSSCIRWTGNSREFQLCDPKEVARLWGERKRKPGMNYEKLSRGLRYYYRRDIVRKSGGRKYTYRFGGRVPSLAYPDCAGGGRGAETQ
Summary of the method: as §1

ELF3 = target: T11, ELF3 (Homo sapiens, UniProt P78545 1-371); details: protein: recombinant; tags: N-terminal GST; dsDNA, one strand shown
T11 sequence: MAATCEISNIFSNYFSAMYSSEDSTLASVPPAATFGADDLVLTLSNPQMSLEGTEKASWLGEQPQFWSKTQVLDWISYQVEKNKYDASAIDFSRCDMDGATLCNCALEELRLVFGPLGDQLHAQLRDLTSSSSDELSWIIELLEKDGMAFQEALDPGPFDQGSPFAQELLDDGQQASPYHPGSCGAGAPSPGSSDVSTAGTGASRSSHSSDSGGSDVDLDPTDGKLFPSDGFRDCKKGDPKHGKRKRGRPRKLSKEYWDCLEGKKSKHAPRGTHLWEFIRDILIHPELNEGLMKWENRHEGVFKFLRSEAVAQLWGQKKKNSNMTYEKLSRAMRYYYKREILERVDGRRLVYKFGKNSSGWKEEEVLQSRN
Summary of the method: as §1

CRX = CRX (Homo sapiens, UniProt O43186 1-299); details: protein: recombinant; tags: N-terminal GST; dsDNA, one strand shown
Sequence of CRX (O43186 whole entry): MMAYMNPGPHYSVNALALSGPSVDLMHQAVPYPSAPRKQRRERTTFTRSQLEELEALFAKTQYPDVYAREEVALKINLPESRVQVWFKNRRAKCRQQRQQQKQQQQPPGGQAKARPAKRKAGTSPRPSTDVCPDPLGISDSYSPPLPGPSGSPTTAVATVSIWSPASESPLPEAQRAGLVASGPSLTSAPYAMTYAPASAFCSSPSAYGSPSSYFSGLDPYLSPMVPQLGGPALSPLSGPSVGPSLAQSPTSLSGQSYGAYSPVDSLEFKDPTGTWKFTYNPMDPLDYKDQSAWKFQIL
Summary of the method: as §1

ETV1 = ETV1 (Homo sapiens, UniProt P50549 1-477); details: protein: recombinant; tags: N-terminal GST; dsDNA, one strand shown
Sequence of ETV1 (P50549 whole entry): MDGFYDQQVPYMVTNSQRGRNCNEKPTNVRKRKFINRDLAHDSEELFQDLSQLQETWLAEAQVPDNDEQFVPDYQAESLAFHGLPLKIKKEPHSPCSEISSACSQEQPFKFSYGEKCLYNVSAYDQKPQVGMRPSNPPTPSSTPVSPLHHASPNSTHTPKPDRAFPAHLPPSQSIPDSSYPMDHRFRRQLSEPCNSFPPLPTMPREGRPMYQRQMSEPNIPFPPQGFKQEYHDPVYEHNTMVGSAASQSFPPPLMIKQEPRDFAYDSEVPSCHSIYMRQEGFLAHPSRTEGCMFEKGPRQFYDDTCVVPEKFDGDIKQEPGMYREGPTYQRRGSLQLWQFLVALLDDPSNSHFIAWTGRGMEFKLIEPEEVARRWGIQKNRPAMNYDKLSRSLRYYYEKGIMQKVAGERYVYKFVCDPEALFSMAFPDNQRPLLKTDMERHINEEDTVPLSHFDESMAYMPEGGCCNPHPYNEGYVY
Summary of the method: as §1

CTGAAC
binding signal (FLI1): 1.35 fold enrichment (6-mer frequency, TF over GST control)
binding signal (ELK1): 1.41 fold enrichment (6-mer frequency, TF over GST control)
binding signal (GABPA): 1.37 fold enrichment (6-mer frequency, TF over GST control)
binding signal (ERG): 1.4 fold enrichment (6-mer frequency, TF over GST control)
binding signal (ELF1): 1.37 fold enrichment (6-mer frequency, TF over GST control)
binding signal (EHF): 1.35 fold enrichment (6-mer frequency, TF over GST control)
binding signal (SPI1): 1.36 fold enrichment (6-mer frequency, TF over GST control)
binding signal (SPIB): 1.42 fold enrichment (6-mer frequency, TF over GST control)
binding signal (ELK3): 1.2 fold enrichment (6-mer frequency, TF over GST control)
binding signal (FEV): 1.35 fold enrichment (6-mer frequency, TF over GST control)
binding signal (ETV5): 1.41 fold enrichment (6-mer frequency, TF over GST control)
binding signal (HSF1): 1.33 fold enrichment (6-mer frequency, TF over GST control)
binding signal (SPIC): 1.31 fold enrichment (6-mer frequency, TF over GST control)
binding signal (ELF4): 1.3 fold enrichment (6-mer frequency, TF over GST control)
binding signal (ELK4): 1.44 fold enrichment (6-mer frequency, TF over GST control)
binding signal (ETV2): 1.35 fold enrichment (6-mer frequency, TF over GST control)
binding signal (ELF3): 1.44 fold enrichment (6-mer frequency, TF over GST control)
binding signal (CRX): 1.23 fold enrichment (6-mer frequency, TF over GST control)
binding signal (ETV1): 1.43 fold enrichment (6-mer frequency, TF over GST control)
